From PubChem
JMJD2C inh: inhibitors of GASC-1 histone demethylase, primary screen, biochemical, fluorescence, DELFIA europium; GST-JMJD2C(1-420) H3K9me3 demethylation; inhibition, % at 2.35 µM; AID 2099, 2009; 330,000 compounds, 0.069% hits;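 active = more than half of a compound's replicate wells show inhibition beyond 50%, single wells judged on their own value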;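 note: signal counts dimethyl H3K9 product captured on neutravidin plate; 0% = median of DMSO wells and 100% = 0.3 times that DMSO median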
Target sequence (Q9H3R0 1-420 limits assumed): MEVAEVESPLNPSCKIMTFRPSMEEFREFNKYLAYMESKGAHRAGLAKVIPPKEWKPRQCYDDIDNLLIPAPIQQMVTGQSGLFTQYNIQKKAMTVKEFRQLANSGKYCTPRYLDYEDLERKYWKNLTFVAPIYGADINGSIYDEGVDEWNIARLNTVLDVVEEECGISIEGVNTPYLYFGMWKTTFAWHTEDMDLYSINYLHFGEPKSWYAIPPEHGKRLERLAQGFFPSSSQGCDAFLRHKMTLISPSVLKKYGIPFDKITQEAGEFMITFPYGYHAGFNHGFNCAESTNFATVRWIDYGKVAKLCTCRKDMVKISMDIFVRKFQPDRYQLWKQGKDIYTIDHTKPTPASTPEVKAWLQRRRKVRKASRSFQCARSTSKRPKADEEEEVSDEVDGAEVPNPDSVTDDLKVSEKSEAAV
GPR7 antagonist: GPR7 receptor antagonists, primary screen, cell-based, fluorescence, single concentration | Neuropeptides B/W receptor type 1 (Homo sapiens), P48145 | GPR7-expressing cells, fluorescence antagonist assay | inhibition, % at 4.4 µM | 290,000 compounds, 1.1% hits | AID 1861, 2009; in the data active = inhibition above about 16%, passing the limit was not always enough;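 note: cells stimulated with the agonist NPW; 0% = agonist with vehicle and 100% = vehicle without agonist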
VLA-4 inh: inhibition in human VLA-4 binding assay, primary screen, VLA-4 allosteric modulator project, MLPCN library, flow cytometry, VLA-4 expressing cells; Integrin alpha-4 (Homo sapiens), P13612; ligand binding flow cytometry; 330,000 compounds, 0.2% hits; inhibition, % (about 7 µM as worked out from the volumes in the protocol); in the data active = inhibition above about 50%
p-CIP stab down: p/CIP-EGFP fusion destabilizers, primary screen, fluorescence, F442A cells; Q05BA5; 16 h; decrease of EGFP signal, % at 10 µM; 290,000 compounds, 0.01% hits; AID 1984, 2009;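 active = EGFP signal decrease of at least 30% at 10 µM or well 3 SD below plate mean, unless failing retest; inactive = the rest, including hits failing retest or dose response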
GPR7 antag conf: GPR7 receptor antagonists, confirmation, cell-based, fluorescence, single concentration | inhibition, % at 4.4 µM | AID 1952, 2009 | shares compounds with GPR7 antagonist | GPR7-expressing cells, calcium fluorescence antagonist mode | 2,400 compounds, 52% hits; in the data active = inhibition above about 24%;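 note: stimulated with the GPR7 agonist NPW; 0% = agonist plus vehicle and 100% = vehicle alone without agonist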
MCHR1 antagonist: MCHR1 antagonists in cells, counter-screen for GPR7 antagonist project, cell-based, fluorescence, human; shares compounds with GPR7 antagonist; MCHR1-expressing cells, fluorescence antagonist assay; inhibition, % at 4.4 µM; 2,400 compounds, 62% hits; AID 2148, 2009; in the data active = inhibition above about 22%;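 note: 0% = vehicle with agonist and 100% = vehicle without agonist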
* marks the source's active call; other numbers are inactive results; i = inactive; ? = inconclusive; . = no result shown. Most compounds without a hit are left out; they make up all but 1.2% or so of the library.

SMILES | JMJD2C inh | GPR7 antagonist | VLA-4 inh | p-CIP stab down | GPR7 antag conf | MCHR1 antagonist
CC(=O)c1ccc(NC(=O)c2ccccc2-c2ccccc2C(=O)O)cc1 | -24.7 | 26.6* | 12.0 | 9.1 | 0.7 | -2.4
Cc1cc2cc(CNC(=S)Nc3ccc(OC(F)F)cc3)ccc2n1C | 7.8 | 50.3* | 21.5 | -4.0 | -12.3 | 51.4*
Cc1ccccc1CN(c1ccc(C(=O)N2CCc3ccccc3C2)cc1)S(C)(=O)=O | 4.1 | 28.2* | -5.3 | -19.2 | 52.0* | 58.0*
CCc1ccc(Nc2n[n+](-c3ccccc3)c(-c3ccc(OCc4ccccc4)cc3)s2)cc1 | -1.7 | 68.1* | 1.8 | -23.0 | 53.1* | 59.0*
CC(NCCC(Cc1ccccc1)c1ccco1)c1ccccc1 (stereo not drawn) | 6.6 | 24.5* | -42.5 | -7.0 | 40.9* | 50.1*
COc1cc(NC(=O)c2cc3ccccc3cc2O)c(OC)cc1Cl | 13.0 | 11.3 | 9.5 | -5.0 | . | .
Cc1ccc(CNC(=O)c2cc3c(s2)CN(Cc2ccccc2)C3)cc1 | 15.0 | 4.2 | 6.3 | 2.0 | . | .
COc1ccc(CCNCC(O)Cn2c3ccccc3c3ccccc32)cc1OC (stereo not drawn) | -17.8 | 43.4* | 42.4 | -1.5 | 56.0* | 74.1*
CSc1ccc2c(c1)N(CCC1CCCCN1C)c1ccccc1S2 (stereo not drawn) | -16.5 | 42.5* | 28.7 | -8.6 | 76.4* | 83.3*
COc1ccccc1NC(=O)CSc1nc2ccccc2n1C(C)=O | ? | 21.0* | 3.0 | -20.1 | -6.3 | 16.6
Cc1ccc(NS(=O)(=O)c2ccc(C(=O)N3CC(C)OC(C)C3)cc2)cc1 (stereo not drawn) | -7.5 | 37.0* | 2.1 | -21.7 | 35.7* | 34.6*
CC1(C)NC(=O)N(CC(=O)Nc2cc(S(=O)(=O)N3CCOCC3)ccc2N2CCOCC2)C1=O | -15.1 | 27.4* | -4.3 | -14.9 | -9.9 | -2.3
C=CCc1cc(/C=C2/NC(=O)N(CC(=O)OC)C2=O)cc(OC)c1O | 0.3 | -3.5 | -5.3 | 10.9 | . | .
CC(=O)c1ccc(N2CCN(C(=O)Cc3n[nH]c(=O)c4ccccc34)CC2)cc1 | -10.2 | 0.6 | 1.8 | -46.2 | . | .
Cc1cc(C(=O)N[C@@H](c2ccccc2)[C@]2(C)C[C@H]2[C@@H](C)C(=O)Nc2ccc3ccccc3c2)no1 | 6.1 | 1.9 | -6.7 | -17.6 | . | .
Cc1occc(=O)c1O | -18.4 | -10.6 | -5.8 | -9.8 | . | .
Cc1nc2sccc2c(=O)n1N | -11.8 | -5.7 | -10.3 | 4.2 | . | .
O=C(c1ccccc1)c1c2c(cc3sc4ccccc4[n+]13)-c1cccc3cccc-2c13 | 4.5 | 21.3* | i | -25.4 | 17.8 | 31.5*
O=C(CCC1CCCCC1)Nc1c2c(nn1-c1ccc(F)cc1)CS(=O)(=O)C2 | -1.6 | 32.2* | 19.0 | -9.0 | 42.7* | 28.9*
O=C(c1ccc(F)cc1)N(NC(=O)C(O)(c1ccccc1)c1ccccc1)c1ccccc1 | -4.2 | 37.4* | -1.6 | -10.0 | 46.0* | 31.0*
COc1cc(C)c(C(N)=O)c(OC)n1 | -4.1 | -10.5 | 3.5 | 8.3 | . | .
CC(C)c1cccc(C(C)C)c1NC(=O)CNCc1ccccc1F | -5.8 | 21.9* | -1.8 | -1.6 | 29.8* | 32.5*
C[C@@H](C(=O)NC1CCCC1)N1C(=O)N2CCc3c([nH]c4ccccc34)[C@@]2(C)C1=O | -16.5 | 25.7* | 13.6 | 11.5 | 23.3 | 5.8
Cc1cc2c(cc3c(=O)n(CC(=O)NCCCN4CC(C)CC(C)C4)ncn32)s1 (stereo not drawn) | 35.3 | -5.2 | -3.5 | -5.1 | . | .
COc1ccc(OC)c(C2(O)CSC(=Nc3cccnc3)N2Cc2ccco2)c1 (stereo not drawn) | 17.3 | 5.0 | 28.9 | -13.4 | . | .
COc1ccc(CCNC(=O)C(C)c2ccc([N+](=O)[O-])cc2)cc1 (stereo not drawn) | -1.8 | 15.0 | 30.1 | -0.6 | . | .
O=C1c2ccccc2S(=O)(=O)c2cc(C(=O)N3CCN(C(=O)c4ccccc4)CC3)ccc21 | 9.9 | . | -3.1 | . | . | .
COc1ccc(N(C(=O)COc2ccc(C)cc2)S(=O)(=O)c2ccc(C)cc2)cc1 | 2.6 | -7.6 | 9.2 | -17.4 | . | .
CN(C)c1ccc(-c2nn3c(-c4ccccc4Cl)nnc3s2)cc1 | -4.8 | 24.8* | 3.1 | -25.0 | 32.7* | 75.5*
